Experimental data as given in the supplement of paper PMC7411640.
Where a name gives a salt, the structure may show the parent alone.

Test system: MDA-MB-468
Assay: phospho-S6 immunofluorescence (DAPI-normalised), per-plate z-score; higher = higher phospho-S6 signal (less pathway suppression)
Conditions: 24 h
Description: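 GPCR-targeted compound library (MedChemExpress HY-L006) tested on MDA-MB-468 PTEN-null TNBC cells in 384-well plates at 0.1, 1 or 10 uM, combined with vehicle, GDC0941 450 nM or lapatinib 1 uM, for 24 h. Phospho-S6 (S240/244) immunofluorescence normalised to DAPI and expressed as a per-plate z-score; values are the mean of biological triplicates.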

SMILES	phospho-S6 immunofluorescence (z-score) (co-treatment: GDC0941 450 nM)	phospho-S6 immunofluorescence (z-score) (co-treatment: lapatinib 1 uM)	phospho-S6 immunofluorescence (z-score) (co-treatment: vehicle)
Cc1cccn2c(=O)c(C=C(C#N)c3nc4ccccc4s3)c(Oc3ccc(F)cc3)nc12 (compound 10 µM)	0.33	1.14	-0.48
O=C1NCC2(CCN(CCc3ccccc3)CC2)O1 [Fenspiride (Hydrochloride)] (compound 10 µM)	0.59	0.67	1.01
CCC(=O)O[C@]1(C(=O)SCF)[C@H](C)C[C@H]2[C@@H]3C[C@H](F)C4=CC(=O)C=C[C@]4(C)[C@@]3(F)[C@@H](O)C[C@@]21C [Fluticasone (propionate)] (compound 10 µM)	0.26	-0.29	-0.43
CCCN(CCc1cccs1)C1CCc2c(O)cccc2C1 (racemic) [rac-Rotigotine (Hydrochloride)] (compound 10 µM)	-0.62	0.67	-0.11
CN1[C@@H]2CC[C@H]1C[C@@H](OC(=O)c1c[nH]c3ccccc13)C2 [Tropisetron] (compound 10 µM)	0.73	1.44	0.31
CC1=C(C)C(=O)C(C(CCCCCC(=O)O)c2ccccc2)=C(C)C1=O (configuration not stated) [Seratrodast] (compound 10 µM)	1.01	1.15	0.08
O=C(c1ccc(F)cc1)N1CCC[C@H](c2nc(-c3ccc(F)cc3)no2)C1 (compound 10 µM)	-2.64	-3.29	-2.93
CNCC(O)c1ccc(O)c(O)c1 [L-Epinephrine] (compound 10 µM)	0.44	2.36	-0.3
CCCN[C@@H]1CCc2nc(N)sc2C1 [Dexpramipexole (dihydrochloride)] (compound 10 µM)	1.16	0.15	0.4
COC(=O)N(C)c1c(N)nc(-c2nn(Cc3ccccc3F)c3ncccc23)nc1N [Riociguat] (compound 10 µM)	-0.84	0.03	-0.56
COCc1nnc(N2CC(Oc3ccc(F)cc3Cl)C2)n1-c1ccc(OC)nc1 (compound 10 µM)	-0.38	-0.91	-0.61
Cn1c(=O)c2c(ncn2CC(O)CO)n(C)c1=O (configuration not stated) [Diphylline] (compound 10 µM)	-0.54	-0.14	-0.15
COc1nc(C)cnc1NS(=O)(=O)c1cccnc1-c1ccc(-c2nnco2)cc1 [Zibotentan] (compound 10 µM)	-2.05	-0.19	-2.06
Cc1cc(C)nc(NS(=O)(=O)c2ccc(NC(=S)NC(=O)COc3ccc(Br)cc3Cl)cc2)n1 (compound 10 µM)	0.46	-0.41	0.28
CN(C)[C@@H]1CCc2[nH]c3ccc(NC(=O)c4ccc(F)cc4)cc3c2C1 (compound 10 µM)	0.67	-1.38	-0.54
CN1CCC(OC(c2ccccc2)c2ccccc2)CC1 [Diphenylpyraline (hydrochloride)] (compound 10 µM)	0.68	0.42	-0.04
OC(CCN1CCCCC1)(c1ccccc1)C1CC2C=CC1C2 (configuration not stated) [Biperiden (Hydrochloride)] (compound 10 µM)	-1.68	-0.97	-1.56
CC(C)N(CCCCOCC(=O)NS(C)(=O)=O)c1cnc(-c2ccccc2)c(-c2ccccc2)n1 (compound 10 µM)	0.87	0.26	-0.38
CC(=O)OCC(=O)[C@@]12N=C(C)O[C@@H]1C[C@H]1[C@@H]3CCC4=CC(=O)C=C[C@]4(C)[C@H]3[C@@H](O)C[C@@]12C [Deflazacort] (compound 10 µM)	-0.99	-0.57	-0.08
CN1CC2c3ccccc3Oc3ccc(Cl)cc3C2C1 (configuration not stated) [Asenapine (maleate)] (compound 10 µM)	0.37	-1.57	-0.61
CCOc1nc2cccc(C(=O)O)c2n1Cc1ccc(-c2ccccc2-c2noc(=O)[nH]2)cc1 [Azilsartan] (compound 10 µM)	-0.76	0.26	-0.54
O=S(=O)(c1ccccc1)c1cnc2c(N3CCNCC3)cccc2c1 (compound 10 µM)	0.13	-2.25	0.76
CC(C)Cc1ccc([C@@H](C)C(=O)NS(C)(=O)=O)cc1 [Reparixin (L-lysine salt)] (compound 10 µM)	-1.6	-1.46	-0.67
CCOc1cc(N)c(Cl)cc1C(=O)NCC1CN(Cc2ccc(F)cc2)CCO1 (configuration not stated) [Mosapride (citrate)] (compound 10 µM)	0.76	0.46	0.79
